Laboratory results taken from article PMC7862700, “An all-to-all approach to the identification of sequence-specific readers for epigenetic DNA modifications on cytosine”.

Key:
Experiment in all cases: DAPPL (digital affinity profiling via proximity ligation, sequencing); 10 mM Tris-HCl pH 7.5, 50 mM NaCl, 1 mM DTT, 4% glycerol, room temperature, 30 min; GST-TFs on glutathione beads, 16-mer random dsDNA library, 0.1% formaldehyde crosslink after washing; high values mean tight binding
Conditions in all cases: protein: recombinant; tags: N-terminal GST; dsDNA, one strand shown
ERF = biological target: T1, ERF (Homo sapiens, UniProt P50548 1-548)
T1 sequence: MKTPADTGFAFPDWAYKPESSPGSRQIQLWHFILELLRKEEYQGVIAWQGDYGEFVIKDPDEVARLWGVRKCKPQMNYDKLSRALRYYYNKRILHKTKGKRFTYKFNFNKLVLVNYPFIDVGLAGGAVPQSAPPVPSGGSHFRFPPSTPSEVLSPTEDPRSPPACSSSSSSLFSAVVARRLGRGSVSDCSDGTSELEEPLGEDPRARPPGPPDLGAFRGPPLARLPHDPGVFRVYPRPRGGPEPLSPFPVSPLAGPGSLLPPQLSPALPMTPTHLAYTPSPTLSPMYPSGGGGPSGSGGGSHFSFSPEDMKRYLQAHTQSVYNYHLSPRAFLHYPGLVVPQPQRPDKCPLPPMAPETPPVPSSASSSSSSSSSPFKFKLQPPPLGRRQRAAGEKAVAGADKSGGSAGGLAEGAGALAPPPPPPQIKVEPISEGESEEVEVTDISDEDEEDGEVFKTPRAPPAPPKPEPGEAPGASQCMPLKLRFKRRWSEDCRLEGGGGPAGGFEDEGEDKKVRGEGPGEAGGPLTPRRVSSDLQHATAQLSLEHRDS
Method in brief: (§1)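 GST fusions of human transcription factors were expressed in yeast and captured with glutathione beads. Once given DNA barcodes and pooled alongside a tag-only sample, they were incubated for 30 min at room temperature with 200 nmole of a random double-stranded 16-mer DNA library in Tris/NaCl/DTT/glycerol buffer, then washed, crosslinked (0.1% formaldehyde), proximity-ligated, PCR-amplified and sequenced on an Illumina NextSeq500. The binding signal of each hexamer is its read frequency for a factor divided by its frequency for the tag-only sample.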

ETV3L = biological target: T2, ETV3L (Homo sapiens, UniProt Q6ZN32 1-361)
T2 sequence: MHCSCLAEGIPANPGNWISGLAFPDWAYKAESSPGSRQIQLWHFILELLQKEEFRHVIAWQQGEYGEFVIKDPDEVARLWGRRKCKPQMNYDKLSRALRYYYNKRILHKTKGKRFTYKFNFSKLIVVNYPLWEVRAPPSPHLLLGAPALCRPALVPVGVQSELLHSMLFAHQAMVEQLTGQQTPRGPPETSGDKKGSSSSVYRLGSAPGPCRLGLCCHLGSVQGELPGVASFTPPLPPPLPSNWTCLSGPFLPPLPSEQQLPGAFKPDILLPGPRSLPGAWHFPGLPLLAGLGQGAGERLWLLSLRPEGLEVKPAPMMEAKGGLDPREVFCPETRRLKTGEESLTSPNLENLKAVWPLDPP
Method in brief: as §1

ETS2 = biological target: T3, ETS2 (Homo sapiens, UniProt P15036 1-469)
T3 sequence: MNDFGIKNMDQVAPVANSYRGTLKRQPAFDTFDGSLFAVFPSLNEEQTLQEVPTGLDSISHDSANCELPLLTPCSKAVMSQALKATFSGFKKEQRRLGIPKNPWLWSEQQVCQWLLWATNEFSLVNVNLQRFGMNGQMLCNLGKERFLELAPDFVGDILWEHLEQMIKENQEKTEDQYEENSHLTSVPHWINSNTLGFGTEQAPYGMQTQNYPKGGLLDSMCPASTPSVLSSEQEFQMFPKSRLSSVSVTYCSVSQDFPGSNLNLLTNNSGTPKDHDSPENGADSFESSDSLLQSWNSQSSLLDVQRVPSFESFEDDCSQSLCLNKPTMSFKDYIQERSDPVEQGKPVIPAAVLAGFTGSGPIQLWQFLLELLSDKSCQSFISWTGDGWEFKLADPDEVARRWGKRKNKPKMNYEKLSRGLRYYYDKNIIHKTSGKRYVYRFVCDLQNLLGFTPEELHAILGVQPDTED
Method in brief: as §1

SPDEF = biological target: T4, SPDEF (Homo sapiens, UniProt O95238 1-335)
T4 sequence: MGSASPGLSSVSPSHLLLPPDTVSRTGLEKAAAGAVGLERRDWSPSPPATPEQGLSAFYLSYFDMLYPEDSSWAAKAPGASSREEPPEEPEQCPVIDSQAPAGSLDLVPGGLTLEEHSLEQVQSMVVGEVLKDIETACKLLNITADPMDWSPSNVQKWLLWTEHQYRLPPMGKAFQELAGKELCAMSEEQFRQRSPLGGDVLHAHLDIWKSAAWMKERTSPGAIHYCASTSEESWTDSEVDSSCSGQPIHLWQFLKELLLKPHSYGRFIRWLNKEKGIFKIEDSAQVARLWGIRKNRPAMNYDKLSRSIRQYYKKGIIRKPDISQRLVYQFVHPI
Method in brief: as §1

ETV7 = biological target: T5, ETV7 (Homo sapiens, UniProt Q9Y603 1-341)
T5 sequence: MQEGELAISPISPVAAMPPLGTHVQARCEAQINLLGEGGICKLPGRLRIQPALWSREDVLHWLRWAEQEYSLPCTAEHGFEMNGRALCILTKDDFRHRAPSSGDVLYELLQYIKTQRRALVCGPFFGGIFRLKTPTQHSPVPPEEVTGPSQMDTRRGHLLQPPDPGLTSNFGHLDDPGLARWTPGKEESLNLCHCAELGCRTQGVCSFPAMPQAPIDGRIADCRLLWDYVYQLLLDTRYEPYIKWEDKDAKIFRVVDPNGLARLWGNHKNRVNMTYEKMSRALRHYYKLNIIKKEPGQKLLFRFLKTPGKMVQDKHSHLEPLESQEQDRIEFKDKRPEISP
Method in brief: as §1

ELF5 = biological target: T6, ELF5 (Homo sapiens, UniProt Q9UKW6-2 1-255)
T6 sequence: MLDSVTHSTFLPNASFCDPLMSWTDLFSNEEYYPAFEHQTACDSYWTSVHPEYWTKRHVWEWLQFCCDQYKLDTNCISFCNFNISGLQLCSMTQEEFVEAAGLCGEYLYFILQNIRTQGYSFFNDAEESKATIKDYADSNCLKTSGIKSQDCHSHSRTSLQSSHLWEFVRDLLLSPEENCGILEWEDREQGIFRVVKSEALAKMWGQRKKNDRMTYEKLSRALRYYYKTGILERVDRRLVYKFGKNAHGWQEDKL
Method in brief: as §1

ETV3 = biological target: T7, ETV3 (Homo sapiens, UniProt P41162-2 1-143)
T7 sequence: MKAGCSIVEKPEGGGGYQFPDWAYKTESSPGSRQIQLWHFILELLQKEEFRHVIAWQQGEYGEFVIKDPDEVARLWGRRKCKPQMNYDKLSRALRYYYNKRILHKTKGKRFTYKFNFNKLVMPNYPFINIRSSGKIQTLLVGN
Method in brief: as §1

ETV6 = ETV6 (Homo sapiens, UniProt P41212 1-452)
Chain of ETV6 (P41212 whole entry): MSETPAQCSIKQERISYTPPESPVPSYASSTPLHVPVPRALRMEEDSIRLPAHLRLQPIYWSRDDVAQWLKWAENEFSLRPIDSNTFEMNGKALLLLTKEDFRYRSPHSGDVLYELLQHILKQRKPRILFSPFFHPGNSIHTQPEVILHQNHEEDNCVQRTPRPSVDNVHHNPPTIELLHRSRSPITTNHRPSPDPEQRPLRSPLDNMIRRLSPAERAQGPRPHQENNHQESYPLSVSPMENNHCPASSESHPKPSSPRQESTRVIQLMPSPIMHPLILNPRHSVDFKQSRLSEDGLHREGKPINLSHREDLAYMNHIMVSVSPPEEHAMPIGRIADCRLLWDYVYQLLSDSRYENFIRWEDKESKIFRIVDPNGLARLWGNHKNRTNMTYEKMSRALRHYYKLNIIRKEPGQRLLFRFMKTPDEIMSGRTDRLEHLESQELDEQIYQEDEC
Method in brief: as §1

Sequence	binding signal (ERF)	binding signal (ETV3L)	binding signal (ETS2)	binding signal (SPDEF)	binding signal (ETV7)	binding signal (ELF5)	binding signal (ETV3)	binding signal (ETV6)
CTTCTA	1.5 fold enrichment (6-mer frequency, TF over GST control)	1.35 fold enrichment (6-mer frequency, TF over GST control)	1.53 fold enrichment (6-mer frequency, TF over GST control)	1.3 fold enrichment (6-mer frequency, TF over GST control)	1.43 fold enrichment (6-mer frequency, TF over GST control)	1.39 fold enrichment (6-mer frequency, TF over GST control)	1.2 fold enrichment (6-mer frequency, TF over GST control)	1.4 fold enrichment (6-mer frequency, TF over GST control)
ATGTAT	1.47 fold enrichment (6-mer frequency, TF over GST control)	1.48 fold enrichment (6-mer frequency, TF over GST control)	1.34 fold enrichment (6-mer frequency, TF over GST control)	1.65 fold enrichment (6-mer frequency, TF over GST control)	1.47 fold enrichment (6-mer frequency, TF over GST control)	1.31 fold enrichment (6-mer frequency, TF over GST control)	1.42 fold enrichment (6-mer frequency, TF over GST control)	1.32 fold enrichment (6-mer frequency, TF over GST control)
TACCGC	1.1 fold enrichment (6-mer frequency, TF over GST control)	1.14 fold enrichment (6-mer frequency, TF over GST control)	1.05 fold enrichment (6-mer frequency, TF over GST control)	1.17 fold enrichment (6-mer frequency, TF over GST control)	1.13 fold enrichment (6-mer frequency, TF over GST control)	1.08 fold enrichment (6-mer frequency, TF over GST control)	1.12 fold enrichment (6-mer frequency, TF over GST control)	1.04 fold enrichment (6-mer frequency, TF over GST control)
ACAGGA	1.03 fold enrichment (6-mer frequency, TF over GST control)	1.11 fold enrichment (6-mer frequency, TF over GST control)	1.16 fold enrichment (6-mer frequency, TF over GST control)	1.37 fold enrichment (6-mer frequency, TF over GST control)	1.11 fold enrichment (6-mer frequency, TF over GST control)	1.28 fold enrichment (6-mer frequency, TF over GST control)	1.15 fold enrichment (6-mer frequency, TF over GST control)	1.19 fold enrichment (6-mer frequency, TF over GST control)
GTTCAC	1.29 fold enrichment (6-mer frequency, TF over GST control)	1.25 fold enrichment (6-mer frequency, TF over GST control)	1.28 fold enrichment (6-mer frequency, TF over GST control)	1.23 fold enrichment (6-mer frequency, TF over GST control)	1.29 fold enrichment (6-mer frequency, TF over GST control)	1.13 fold enrichment (6-mer frequency, TF over GST control)	1.19 fold enrichment (6-mer frequency, TF over GST control)	1.2 fold enrichment (6-mer frequency, TF over GST control)
CACTAC	1.33 fold enrichment (6-mer frequency, TF over GST control)	1.29 fold enrichment (6-mer frequency, TF over GST control)	1.31 fold enrichment (6-mer frequency, TF over GST control)	1.14 fold enrichment (6-mer frequency, TF over GST control)	1.27 fold enrichment (6-mer frequency, TF over GST control)	1.26 fold enrichment (6-mer frequency, TF over GST control)	1.26 fold enrichment (6-mer frequency, TF over GST control)	1.24 fold enrichment (6-mer frequency, TF over GST control)
ATACTT	1.66 fold enrichment (6-mer frequency, TF over GST control)	1.59 fold enrichment (6-mer frequency, TF over GST control)	1.59 fold enrichment (6-mer frequency, TF over GST control)	1.63 fold enrichment (6-mer frequency, TF over GST control)	1.69 fold enrichment (6-mer frequency, TF over GST control)	1.84 fold enrichment (6-mer frequency, TF over GST control)	1.63 fold enrichment (6-mer frequency, TF over GST control)	1.87 fold enrichment (6-mer frequency, TF over GST control)
AAATTA	1.26 fold enrichment (6-mer frequency, TF over GST control)	1.31 fold enrichment (6-mer frequency, TF over GST control)	1.27 fold enrichment (6-mer frequency, TF over GST control)	1.18 fold enrichment (6-mer frequency, TF over GST control)	1.32 fold enrichment (6-mer frequency, TF over GST control)	1.24 fold enrichment (6-mer frequency, TF over GST control)	1.29 fold enrichment (6-mer frequency, TF over GST control)	1.25 fold enrichment (6-mer frequency, TF over GST control)
GTCCCC	1.23 fold enrichment (6-mer frequency, TF over GST control)	1.15 fold enrichment (6-mer frequency, TF over GST control)	1.15 fold enrichment (6-mer frequency, TF over GST control)	1.14 fold enrichment (6-mer frequency, TF over GST control)	1.27 fold enrichment (6-mer frequency, TF over GST control)	1.13 fold enrichment (6-mer frequency, TF over GST control)	1.14 fold enrichment (6-mer frequency, TF over GST control)	1.24 fold enrichment (6-mer frequency, TF over GST control)
AAGTGG	1.24 fold enrichment (6-mer frequency, TF over GST control)	1.17 fold enrichment (6-mer frequency, TF over GST control)	1.19 fold enrichment (6-mer frequency, TF over GST control)	1.06 fold enrichment (6-mer frequency, TF over GST control)	1.31 fold enrichment (6-mer frequency, TF over GST control)	1.24 fold enrichment (6-mer frequency, TF over GST control)	1.23 fold enrichment (6-mer frequency, TF over GST control)	1.3 fold enrichment (6-mer frequency, TF over GST control)
CGTCCG	1.32 fold enrichment (6-mer frequency, TF over GST control)	1.19 fold enrichment (6-mer frequency, TF over GST control)	1.28 fold enrichment (6-mer frequency, TF over GST control)	1.48 fold enrichment (6-mer frequency, TF over GST control)	1.37 fold enrichment (6-mer frequency, TF over GST control)	1.44 fold enrichment (6-mer frequency, TF over GST control)	1.22 fold enrichment (6-mer frequency, TF over GST control)	1.34 fold enrichment (6-mer frequency, TF over GST control)
TGGTTA	1.05 fold enrichment (6-mer frequency, TF over GST control)	1.12 fold enrichment (6-mer frequency, TF over GST control)	1.07 fold enrichment (6-mer frequency, TF over GST control)	1.07 fold enrichment (6-mer frequency, TF over GST control)	1.16 fold enrichment (6-mer frequency, TF over GST control)	1.05 fold enrichment (6-mer frequency, TF over GST control)	1.05 fold enrichment (6-mer frequency, TF over GST control)	1.1 fold enrichment (6-mer frequency, TF over GST control)
TAACGA	1.03 fold enrichment (6-mer frequency, TF over GST control)	1.04 fold enrichment (6-mer frequency, TF over GST control)	1.12 fold enrichment (6-mer frequency, TF over GST control)	1.16 fold enrichment (6-mer frequency, TF over GST control)	1.1 fold enrichment (6-mer frequency, TF over GST control)	1.06 fold enrichment (6-mer frequency, TF over GST control)	1.06 fold enrichment (6-mer frequency, TF over GST control)	1.08 fold enrichment (6-mer frequency, TF over GST control)
CGTCTT	1.24 fold enrichment (6-mer frequency, TF over GST control)	1.4 fold enrichment (6-mer frequency, TF over GST control)	1.4 fold enrichment (6-mer frequency, TF over GST control)	1.48 fold enrichment (6-mer frequency, TF over GST control)	1.41 fold enrichment (6-mer frequency, TF over GST control)	1.5 fold enrichment (6-mer frequency, TF over GST control)	1.44 fold enrichment (6-mer frequency, TF over GST control)	1.5 fold enrichment (6-mer frequency, TF over GST control)
GTATAC	1.41 fold enrichment (6-mer frequency, TF over GST control)	1.16 fold enrichment (6-mer frequency, TF over GST control)	1.32 fold enrichment (6-mer frequency, TF over GST control)	1.3 fold enrichment (6-mer frequency, TF over GST control)	1.2 fold enrichment (6-mer frequency, TF over GST control)	1.31 fold enrichment (6-mer frequency, TF over GST control)	1.23 fold enrichment (6-mer frequency, TF over GST control)	1.19 fold enrichment (6-mer frequency, TF over GST control)
